Assay outcomes as filed in PubChem BioAssay.
Only a selection was taken, and hits are over-represented in it overall.
GBA activity up: enhancers of human beta-glucosidase activity in Gaucher fibroblasts | activation, % at 10 µM | AID 784 | L444P Gaucher fibroblasts, 4-MU-glucoside fluorescence, 3 days | P04062 | hit rate 0.44% among 30,000; in the data active = activation above about 65%;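 also: 0% = vehicle wells and 100% = positive control wells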
Target sequence (P04062 whole entry L483P): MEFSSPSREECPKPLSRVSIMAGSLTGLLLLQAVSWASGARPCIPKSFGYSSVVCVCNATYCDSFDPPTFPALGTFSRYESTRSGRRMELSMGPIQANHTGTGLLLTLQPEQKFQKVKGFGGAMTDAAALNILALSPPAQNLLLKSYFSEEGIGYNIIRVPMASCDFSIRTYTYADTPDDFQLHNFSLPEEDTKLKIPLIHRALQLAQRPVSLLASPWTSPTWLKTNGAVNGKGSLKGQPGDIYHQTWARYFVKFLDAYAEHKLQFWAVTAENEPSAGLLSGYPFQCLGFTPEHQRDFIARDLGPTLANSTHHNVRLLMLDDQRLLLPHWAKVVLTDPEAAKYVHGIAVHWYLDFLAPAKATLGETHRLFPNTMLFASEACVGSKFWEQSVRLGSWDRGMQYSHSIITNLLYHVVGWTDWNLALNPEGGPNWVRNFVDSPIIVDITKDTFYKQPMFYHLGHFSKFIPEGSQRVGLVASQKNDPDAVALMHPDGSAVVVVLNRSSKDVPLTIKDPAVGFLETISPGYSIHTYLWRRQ
Starred values were filed as active, the others as inactive.

SMILES	GBA activity up
O=S(=O)(NC1c2cccc3cccc(c23)C1N1CCN(CCO)CC1)c1ccccc1 (stereo not drawn)	-22
O=C(CN1CCN(c2ccc(F)cc2)CC1)OCc1ccccc1	-10
Fc1cccc(Nc2cc(-n3cccn3)ncn2)c1	-7
Cc1cc(NC(=O)C2C3C(=O)N(CCC(C)C)C(C(=O)NCc4ccccc4)C34C=CC2(C)O4)no1 (stereo not drawn)	-19
O=C1[C@@H]2C(c3ccccc3Cl)=NO[C@@H]2C(=O)N1Cc1ccccc1	-8
Cc1cc(/C=N/n2cnnc2)c(C)n1-c1cc(Cl)ccc1Cl	-8
CC(C)n1c(SCC(N)=O)nc2c1c(=O)[nH]c(=O)n2C	12
COc1ccc2c(c1)N(C)C(=O)CC(c1ccccc1)=N2	-29
CCOc1ncccc1C(=O)NCC1COc2ccccc2O1 (stereo not drawn)	5
Cc1ccc2c(c1)N(Cc1ccncc1)C(=O)C(C)O2 (stereo not drawn)	29
Cc1sc2ncnc(Sc3nnc4sc5ccccc5n34)c2c1C	-15
CCOC(=O)Cn1cc(C(=O)c2cccs2)c2ccccc21	-11
Cc1cc(C(=O)OCC(=O)NCCc2ccccc2)c(C)o1	-3
COC(=O)CC1Sc2ccccc2NC1=O (stereo not drawn)	-22
CN=C1SC(CC(=O)Nc2cccc(C(F)(F)F)c2)C(=O)N1C (stereo not drawn)	135*
CCCCNC(=O)C1CCCN1C(=O)Nc1cccc(OC)c1 (stereo not drawn)	73*
Cc1ccc(OCCCC(=O)Nc2ccc(S(=O)(=O)Nc3cc(C)on3)cc2)cc1	-15
COc1ccc(S(=O)(=O)N(CC(=O)N2CCN(C)CC2)c2ccccc2)cc1OC	-48
CCCCN(C)C(=O)CCCCn1c(=O)[nH]c2cc(OCC)c(OCC)cc2c1=O	68*
CC1CCN(CCCNC(=O)Cc2c(C(=O)O)n(C)c3ccccc23)CC1	-25
CCCCSC1=C(C#N)C(c2ccccc2C)C(C(=O)OCC)C(=O)N1 (stereo not drawn)	-5
CCOC(=O)c1oc2c(CN3CCCCC3C)c(O)ccc2c(=O)c1-c1ccc(OC)c(OC)c1 (stereo not drawn)	-24
Cc1sc(NC(=O)CSc2nnc(-c3ccc(F)cc3)o2)c(C#N)c1C	4
Cc1ccc(NC(=O)N2C(=O)C3(OCCO3)c3ccccc32)cc1	-24
CC(=O)c1cccc(NC(=O)C=C(C)C)c1	1
SMILES	GBA activity up
O=c1oc2ccccc2cc1C1=Nn2c(nnc2-c2cccnc2)SC1	-9
COc1ccc(CC(=O)Nc2c3c(nn2-c2cccc(C)c2C)CS(=O)C3)cc1OC (stereo not drawn)	9
O=C(CCCn1nnc(-c2cccnc2)n1)c1ccc(F)cc1	6
CCOc1ccccc1C1C(C(=O)Nc2ccccc2OC)=C(C)Nc2nnnn21 (stereo not drawn)	153*
Cn1c(Cc2ccccc2)nnc1SCC(=O)Nc1ccccc1N1CCOCC1	96*
CC(C)n1c(=S)[nH]c2c1c(=O)[nH]c(=O)n2C	136*
CCOC(=O)c1c(C)c(C(=O)NCc2ccccn2)c(C)n1CC	-8
Cc1cc2ccccc2c(=O)n1CC(=O)NC1CCCCCC1	-20
COc1ccc(OC)c(-n2c(SCC(=O)NCc3ccco3)nnc2-c2c[nH]c3ccccc23)c1	6
COc1ccc(S(=O)(=O)NCC(=O)N(CC(=O)NCC2CCCO2)c2ccccc2C)cc1 (stereo not drawn)	72*
CN=C1SC(CC(=O)Nc2sc(C)c(C)c2C(=O)OC)C(=O)N1C (stereo not drawn)	-14
O=C(CNC(=O)c1cccs1)NCCN1CCN(c2ccccc2F)CC1	20
COc1ccccc1NC(=O)C1=C(C)Nc2ncnn2C1c1ccccc1C (stereo not drawn)	-28
COC(=O)c1cn(C(=O)c2ccc(Br)o2)c2ccccc12	-15
CCN=C1SC(CC(=O)Nc2ccccc2)C(=O)N1CC (stereo not drawn)	6
Clc1ccc(CSc2nnc(-c3ccccn3)n2Cc2ccco2)c(Cl)c1	-38
COc1ccccc1NC(=O)C1=C(C)NC2=C(C(=O)CCC2)C1c1ccc2c(c1)OCO2 (stereo not drawn)	-27
COC(=O)c1cn(C(=O)c2cccs2)c2ccccc12	89*
CC(=O)N1C(C(=O)O)CSC1c1cccc(C)c1 (stereo not drawn)	122*
C/C=C/CSc1nc2c(c(=O)[nH]c(=O)n2C)n1C(C)C	-56
C=CCN(C(=O)Cn1nnc2ccccc21)C(C(=O)NCCOC)c1ccc(OC)cc1OC (stereo not drawn)	93*
COc1ccccc1NC(=O)C1=C(C)Nc2nnnn2C1c1ccncc1 (stereo not drawn)	-13
CCCNS(=O)(=O)c1ccc(C(=O)NCC2CCCO2)cc1 (stereo not drawn)	-30
CC1(C)CC(=O)N(CC(=O)O)c2ccccc2S1	88*
Cc1ccc(C2CC(C(F)(F)F)n3nc(C(=O)NCC4CCCO4)cc3N2)cc1 (stereo not drawn)	-48
SMILES	GBA activity up
CC1CN(S(=O)(=O)c2ccc(NC(=O)CCN3C(=O)c4ccccc4C3=O)cc2)CC(C)O1 (stereo not drawn)	-39
CCn1c(CC(=O)Nc2ccc(C)cc2)nnc1SCC(=O)N1CCN(c2ccccc2)CC1	-4
COCc1cc(C)nc(N2CCN(c3ccccc3)CC2)c1C#N	0
CC(OC(=O)c1ccco1)C(=O)NCc1cccs1 (stereo not drawn)	-6
COC(=O)c1sc(=S)sc1C(=O)OC	-4
CCOc1ccc2[nH]c(=O)c(CN(CC3CCCN3CC)C(=O)NCc3ccccc3)cc2c1 (stereo not drawn)	-11
CCn1c(SCC(=O)N2CCN(c3ccccc3)CC2)nnc1-c1cc2cc(Cl)ccc2o1	90*
CC1=C(C(=O)Nc2ccccc2)C(c2ccncc2)n2nnnc2N1 (stereo not drawn)	-6
CC1(C)OC(=O)C2(Cc3ccccc3N3CCCCC32)C(=O)O1 (stereo not drawn)	-58
O=C(O)CN1C(=O)C2(OCCCO2)c2ccccc21	4
Cc1c(Cl)cccc1N(CC(=O)N1CCCCCC1)S(C)(=O)=O	-9
COC(=O)CSc1nnc(-c2ccco2)n1Cc1ccco1	-2
Cc1cc(C)nc(N2CCN(c3nc(C)nc4c3oc3ccccc34)CC2)n1	-8
CCn1c(SCC(=O)Nc2cc(OC)ccc2OC)nnc1C1CCCCC1	8
Cc1cc(C)cc(N2CCN(C(=O)N3CCOCC3)CC2)c1	72*
CCNc1nc2c(c(=O)n(Cc3ccccc3)c(=O)n2C)n1Cc1ccccc1	-24
Cc1ccc(C(C#N)N2CCOCC2)cc1 (stereo not drawn)	-7
CNC(=O)CN(c1cccc2ccccc12)S(C)(=O)=O	-31
CCN(CC)CCCNC(CC(=O)O)C(=O)O (stereo not drawn)	-4
CC1=C(C(N)=O)C(c2cccs2)n2nc(-c3cccc(C)c3)nc2N1 (stereo not drawn)	91*
COc1ccc(C(C(=O)NC2CCCCC2)N2CCC3(CC2)OCCO3)cc1 (stereo not drawn)	0
Cc1c(Cl)cccc1N(CC(=O)O)S(C)(=O)=O	88*
Cc1ccc2c(c1)N(CC(=O)O)C(=O)CO2	-7
